# CHO-K1 Ca antag = nonselective inhibitor or artifact in parental CHO-K1 cells | ATP-induced calcium, Fluo-8 fluorescence | 0.6% of 360,000 active | inhibition, % at 3 µM;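 active = inhibition above a per-plate cutoff, the plate's mean sample inhibition plus 3 SD, cut at about 24% in these data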
# CHRM4 antagonist = antagonists of human muscarinic M4 receptor (CHRM4); P08173; CHO-hM4 cells, ACh EC80, Fluo-8 calcium fluorescence; inhibition, % at 3 µM; 0.73% of 360,000 active;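 active = inhibition above its plate's cutoff, the mean inhibition of sample wells plus 3 SD, cut at about 27% in these data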
# Target sequence (P08173 whole entry, looked up): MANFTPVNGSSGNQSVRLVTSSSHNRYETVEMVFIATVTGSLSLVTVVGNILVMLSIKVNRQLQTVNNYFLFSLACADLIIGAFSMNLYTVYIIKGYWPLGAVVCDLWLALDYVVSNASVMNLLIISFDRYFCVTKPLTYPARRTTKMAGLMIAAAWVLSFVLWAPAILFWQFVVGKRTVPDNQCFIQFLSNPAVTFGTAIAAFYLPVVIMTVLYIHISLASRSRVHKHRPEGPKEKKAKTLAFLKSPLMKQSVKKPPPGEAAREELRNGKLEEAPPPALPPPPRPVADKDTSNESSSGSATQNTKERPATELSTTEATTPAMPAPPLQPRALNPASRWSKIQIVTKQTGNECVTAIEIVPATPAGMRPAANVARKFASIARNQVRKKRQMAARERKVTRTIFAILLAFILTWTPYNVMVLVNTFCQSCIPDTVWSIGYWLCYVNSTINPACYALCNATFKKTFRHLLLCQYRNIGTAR
# CHRM4 PAM = potentiates acetylcholine response at human M4 receptor | CHO-K1 hM4/Gqi5, Fluo-8 calcium fluorescence, ACh EC20; 0% = ACh EC20, 100% = maximal ACh | activation, % at 3 µM | 0.4% of 360,000 active | P08173 | AID 624126;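 active = activation above its plate's cutoff, the mean activation of sample wells plus 3 SD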
# CHO-K1 Ca PAM = counter-screen for M1 PAMs: effect in parental CHO-K1 cells; ATP EC20, Fluo-8 calcium fluorescence; 0% at ATP EC20, 100% at ATP max; activation, % at 3 µM; 0.02% of 360,000 active;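 active = activation above the run cutoff, the mean activation of all test compounds plus 3 SD, cut at about 40% in these data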;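 note: peak over basal fluorescence ratio in a 140 s read after ATP addition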
# M1 ag parental = counter-screen for M1 agonists: effect in parental CHO-K1 cells; Fluo-8 calcium fluorescence; scaled to maximal ATP response, vehicle zero; activation, % at 3 µM; 0.48% of 360,000 active; AID 602248; in the data active = activation above about 15%;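 note: untransfected CHO-K1 host cells lacking M1 receptor as counterscreen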
# M4 ag = CHRM4 agonism in calcium assay. P08173. CHO-K1 hM4/Gqi5, Fluo-8 calcium fluorescence; vehicle 0%, full acetylcholine response 100%. activation, % at 3 µM. 0.14% of 360,000 active. AID 624127;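 active = activation above the run mean over all test wells plus 3 SD, cut at about 32% in these data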;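 note: peak over basal fluorescence ratio per well then scaled between controls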
# Hits are given with their value; n = inactive; ! = not active in a repeat. An excerpt weighted towards active compounds, which were near 2% of everything screened.
SMILES,CHO-K1 Ca antag,CHRM4 antagonist,CHRM4 PAM,CHO-K1 Ca PAM,M1 ag parental,M4 ag
COC(=O)N/N=C/c1cc(Cl)c(OCc2ccc(F)cc2)c(OC)c1,n,n,n,n,n,n
CCOC(=O)c1sc(NC(=O)CSc2ccccn2)c(C#N)c1C,n,n,n,n,n,n
CCn1c(=O)c(=O)[nH]c2cc(C(=O)NC3CCCc4ccccc43)ccc21 (stereo not drawn),n,n,36,n,n,n
COCc1c(C(=O)OCC(=O)N2CCCC2=O)oc2ccccc12,n,n,n,n,n,n
Cc1ccc(NC(=O)Cn2ccsc2=N)c([N+](=O)[O-])c1,n,n,n,n,n,n
CC(C)=CCc1cc(-c2oc3cc(O)cc(O)c3c(=O)c2O)ccc1O,n,n,n,n,n,n
COc1cc2c(cc1NC(=O)C(C)OC(=O)C1CC(=O)N(Cc3ccco3)C1)oc1ccccc12 (stereo not drawn),28.5,n,n,n,n,n
CNCCCC12CCC(c3ccccc31)c1ccccc12,n,28!,n,n,n,n
O=C(/C=C/c1ccc(Cl)c(Cl)c1)NCCCn1ccnc1,n,n,n,n,n,n
COc1ccccc1N(C)S(=O)(=O)c1ccc(C(=O)N2CCC2)cc1,n,n,n,n,n,n
Cc1occc1C(=O)N1CCCC(CCC(=O)NCc2ccc(F)c(F)c2)C1 (stereo not drawn),n,n,n,n,n,n
CC1CCCCN1C(=O)CSc1nnc(-c2ccco2)n1CC1CCCO1 (stereo not drawn),n,n,30,n,n,n
COCc1nc(-c2ccc(-c3ccccc3)nc2OC)no1,n,n,n,n,n,n
C=CCN1C(=O)S/C(=C/c2ccc(Sc3nc4ccccc4[nH]3)o2)C1=O,25.6,n,n,n,n,n
COc1ccc(OC)c(/C=N/NC(=O)C(=O)N2CCCC2)c1,n,n,22.4,n,n,n
CCNCCC(=O)N1c2ccccc2Sc2ccc(C(F)(F)F)cc21,n,96,n,n,n,n
CCCCNC(=O)C1(C)CCC(=O)N1CCOC (stereo not drawn),33.2,n,n,n,n,n
O=C(CSc1ncn[nH]1)c1cc2ccccc2o1,n,n,n,n,n,n
CC(C)C(NC(=O)OCc1ccccc1)C(=O)NC(Cc1ccc(O)cc1)C(=O)O (stereo not drawn),n,n,n,n,n,n
CCn1c(SCc2ccc(C#N)cc2)nnc1-c1cccc(Cl)c1,n,n,n,n,n,n
CNC(=O)COc1ccc(S(=O)(=O)Nc2ccc(OC)cc2)cc1,n,n,n,n,n,n
COc1cccc(/C=C/C(=O)OCC(=O)N2c3ccccc3CC2C)c1 (stereo not drawn),n,n,n,n,n,n
Cc1onc(-c2ccccc2)c1C(=O)Nc1nnc(-c2ccncc2)s1,n,n,31,n,n,n
Cn1nc(C(=O)NCCCN2CCCCC2)c2c1-c1ccccc1S(=O)(=O)C2,n,n,n,n,n,n
COc1ccc([N+](=O)[O-])cc1NC(=O)c1ccco1,n,n,n,n,n,n
SMILES,CHO-K1 Ca antag,CHRM4 antagonist,CHRM4 PAM,CHO-K1 Ca PAM,M1 ag parental,M4 ag
CCc1nc2ccc(C(=O)N3CCCCC3)cn2c1N(C)CCCc1ccccc1,n,33,n,n,n,n
CCOC(=O)C1CCN(C(=O)CCNS(=O)(=O)c2ccc(C)cc2)CC1,n,n,n,n,n,n
COc1ccc(-c2csc(NC(=O)c3ccccc3C(=O)O)n2)cc1,n,n,n,n,n,n
Cc1ccc(NC(=O)NC(=O)CSc2n[nH]c(N)n2)c(C)c1,n,n,n,n,n,n
COc1nc(-c2ccccc2)ccc1-c1noc(C)n1,27.6,n,n,n,n,n
Cc1noc(-c2ccccc2)c1NC(=O)Nc1ccccc1,n,n,n,n,n,n
Cc1ccc(S(=O)(=O)C=CS(=O)(=O)c2ccc(C)cc2)cc1,n,31.7,n,n,n,n
CC(C)C(C(=O)NCC1CCCO1)N(Cc1ccco1)C(=O)CNS(=O)(=O)c1ccc(F)cc1 (stereo not drawn),n,n,n,n,n,n
COc1ccc(NS(=O)(=O)c2cccc(C(=O)N3CCCCCC3)c2)cc1,n,n,n,n,n,n
COC(=O)Cc1ccc(OC2(C)CCN(Cc3ccc(-c4ccccn4)cc3)C2)cc1 (stereo not drawn),n,33.7,n,n,n,n
Oc1ccc2ccccc2c1C=NC1CCCCC1,n,n,n,n,n,n
CCCCN1C(=O)C(CC(=O)NCC2CCCCC2)CC(C(=O)N2CCOCC2)=C1C (stereo not drawn),n,n,n,n,n,n
CCN1/C(=C/c2ccc3cc(C)ccc3[n+]2CC)Sc2cc(C)c(C)cc21,50,31,n,n,n,n
N#C/C(=N\Nc1cccc(Cl)c1)C(=O)c1ccccc1,28.9,n,n,n,n,n
O=C(CCC1CCCN(C2C3CC4CC(C3)CC2C4)C1)NCc1ccc(F)c(F)c1 (stereo not drawn),n,40.6,n,n,n,n
CC(C)NC(=O)N1c2ccccc2Sc2ccccc21,n,n,n,n,n,n
CCCNCc1cc(OC)c(OCCC)cc1Cl,n,n,n,n,n,n
COc1ccc([N+](=O)[O-])cc1NC(=O)c1cc(C)c(C)o1,24.8,n,n,n,n,n
COC(=O)Nc1ccc(S(=O)(=O)NNC(=O)c2c(O)c3ccccc3[nH]c2=O)cc1,n,n,n,n,n,n
COc1ccc(CN(C)S(=O)(=O)c2nnc(NC(=O)c3cccc(F)c3)s2)cc1,24,n,n,n,n,n
N#C/C(=C\c1cccs1)C(=O)c1ccccc1,n,n,n,n,n,n
CC(=O)c1cc2c(cc1NC(=O)c1ccco1)OCCO2,25.4,n,n,n,n,n
O=C(Nc1nc(-c2ccccc2)cs1)c1ccccc1NS(=O)(=O)c1ccc(F)cc1,32,31,n,n,n,n
O=C(c1ccccc1Nc1ccc(SC(F)F)cc1)N1CCCCC1,n,n,36.5,n,n,n
Cc1nc2c(o1)CCc1ccccc1C2N1CCN(C)CC1 (stereo not drawn),n,98.4,n,n,n,n
CCOC(=O)C1CCN(C(=O)COc2ccc(Cl)cc2Cl)CC1,24,n,n,n,n,n
CC1(C)CC(=O)C(C=NCCN2CCN(CCCCS(=O)(=O)O)CC2)=C(O)C1,24.8,n,n,n,n,n
N#CC1=C(N)SC(N)=C(C#N)C1CCc1ccccc1,29,n,n,n,n,n
Cc1cccc[n+]1CC(=O)N1c2ccccc2Sc2ccccc21,n,95.6,n,n,n,n
